Hit rate of the full screen: of about 13,000 compounds, about 3,200 (25%) showed an effect of 50% or more. The list shows a part of the results.
These molecules were tested on P. falciparum stage V gametocytes. Conditions: 48 h, 5 µM; inhibitor.
Design: BacTiter-Glo ATP luminescence viability of purified stage V gametocytes in 384-well plates, per cent inhibition versus DMSO
With `N#CCCN1CCN(Cc2cccc(-c3ccc(-c4nc5ccc(C(F)(F)F)cc5[nH]4)cc3)c2)CC1` [TCMDC-133844] the “% Inhibition” value was -10.1%. `CN(C)c1ccc(CN2CCCCC(NC(=O)c3cc(-c4ccccc4F)cs3)C2)cc1` (stereo not drawn) [TCMDC-134471] was tested, and the “% Inhibition” value was -62.25%. With `CN1CCN(Cc2cccc(-c3cc4nccc(Nc5ccc(Oc6ccccc6)cc5)c4cc3Cl)c2)CC1` [TCMDC-138460] the “% Inhibition” value was 0.7486%. In the case of `N#Cc1ccc2c(c1)CN(C1CCC(NC(=O)/C=C/c3cc(C(F)(F)F)cc(C(F)(F)F)c3)CC1)CCC2` (stereo not drawn) [TCMDC-133502], the “% Inhibition” value was -43.57%. For `O=C(Nc1ccc(Cl)cn1)c1sc2ccccc2c1O` [TCMDC-124520], the “% Inhibition” value was -11.35%. `O=C(Nc1cccc(-c2cccc(-c3nc4ccc(C(F)(F)F)cc4[nH]3)c2)c1)c1ccoc1` [TCMDC-136844] was tested, and the “% Inhibition” value was 9.594%. With `COc1ccc2nccc([C@@H](O)CN3CCC(NCc4cn5cc(F)ccc5n4)CC3)c2c1` [TCMDC-140778] the “% Inhibition” value was 43.65%. With `CC(C)CCCC(C)(C)NC[C@@H](O)[C@H](Cc1ccccc1)NC(=O)c1cc(NC(C)C)cc(N2CCCCS2(=O)=O)c1F` [TCMDC-135540] the “% Inhibition” value was 50.35%. `CSc1ccc(C=CC(=O)NC(=O)c2ccccc2O)cc1` [TCMDC-123758] was tested, and the “% Inhibition” value was 32.47%. `N=C(N)c1ccc(NC(=O)c2cc(Sc3ccc(O)c(C(=O)Nc4ccc(C(=N)N)cc4)c3)ccc2O)cc1` [TCMDC-136287] was tested, and the “% Inhibition” value was -39.81%. For `Cc1cccc2c3c([nH]c12)C1(CCN(Cc2ccccc2)CC1)NC(C(=O)NCc1ccccc1)C3` (stereo not drawn) [TCMDC-141244], the “% Inhibition” value was -26.21%. For `Cc1ccc(S(=O)(=O)N(C)c2ccccc2C(=O)Nc2ccccc2Oc2ccccc2)cc1` [TCMDC-125068], the “% Inhibition” value was 52.2%. For `C=CCn1c(=N)c(C(=O)NC2CCCCC2)cc2c(=O)n3cccc(C)c3nc21` [TCMDC-125083], the “% Inhibition” value was 96.68%. With `Cc1c(N)ccc2[nH]c(-c3ccc(N)cc3)nc12` [TCMDC-124242] the “% Inhibition” value was 91.56%. `ON=C(c1nc2ccccc2[nH]1)c1nc2ccccc2[nH]1` [TCMDC-125758] was tested, and the “% Inhibition” value was 102.3%. For `Cc1[nH]c(C)c(-c2ccc(Sc3ccc(Cl)cc3)cc2)c(=O)c1Br` [TCMDC-137404], the “% Inhibition” value was 66.05%. For `COc1cccc(-c2ccc(C(=O)NC3CCN(Cc4ccc(N(C)C)cc4)CC3)s2)c1` [TCMDC-134330], the “% Inhibition” value was 105%. For `Cc1cc(N[C@@H](C)C(=O)Nc2ccccc2)nc(NCCc2ccc(F)cc2)n1` [TCMDC-134798], the “% Inhibition” value was 30.85%. For `NC(=O)NC(=O)C=Cc1ccco1` [TCMDC-131644], the “% Inhibition” value was -0.9845%. In the case of `CCOC(=O)c1ccc(NC(=O)N(Cc2ccc(-c3cccc(CN4CCNCC4)c3)cc2)C2CCN(Cc3ccccc3)CC2)cc1` [TCMDC-139636], the “% Inhibition” value was 111.5%. For `CN(C(=O)c1nn(-c2ccccn2)c2nccc(-c3cccs3)c12)C1CCCCC1` [TCMDC-124797], the “% Inhibition” value was 11.83%. `CN1CCC(N(Cc2ccc(-c3cnc(NCc4ccccc4)nc3)cc2)S(=O)(=O)c2ccccc2)CC1` [TCMDC-137158] was tested, and the “% Inhibition” value was 31.68%. With `CC(C)CCNCc1c(O)ccc2ccccc12` [TCMDC-137596] the “% Inhibition” value was 6.02%. In the case of `COc1ccc2nccc([C@@H](O)CN3CCC(NCc4cc5ccccc5o4)CC3)c2c1` [TCMDC-140521], the “% Inhibition” value was 12.09%. With `COc1ccc(NC(=O)/C=C/c2ccccc2Cl)cc1OCCN1CCC(c2nc3ccccc3[nH]2)CC1` [TCMDC-140921] the “% Inhibition” value was -39.17%. In the case of `COc1cccc(Nc2nccc(NCC(O)c3cccc(C(F)(F)F)c3)n2)c1` (stereo not drawn) [TCMDC-136584], the “% Inhibition” value was 27.05%. For `O=C(Nc1ccc(Br)cc1)c1cc(Br)ccc1NS(=O)(=O)c1cc(C(F)(F)F)cc(C(F)(F)F)c1` [TCMDC-139753], the “% Inhibition” value was -9.383%. In the case of `COc1cc(N(C)Cc2cnc3nc(N)nc(N)c3n2)cc(OC)c1OC` [TCMDC-137363], the “% Inhibition” value was 43.25%. In the case of `COc1ccc(OC)c(Cc2c(C)nc3nc(N)nc(N)c3c2C)c1` [TCMDC-137651], the “% Inhibition” value was -0.1524%. In the case of `O=C(Cc1cnc[nH]1)Nc1cccc(-c2cccc(-c3nc4ccc(F)cc4[nH]3)c2)c1` [TCMDC-136943], the “% Inhibition” value was 10.3%. In the case of `NC(=O)c1cc2nc(Nc3ccc(F)cc3)nc(NC3CCC3)c2[nH]1` [TCMDC-137003], the “% Inhibition” value was -67.45%. In the case of `CCC(C)NC(=O)Nc1ccc(-c2cccc(-c3nc4ccccc4[nH]3)c2)cc1` (stereo not drawn) [TCMDC-133241], the “% Inhibition” value was 3.681%. In the case of `OC(CNc1ccnc(Nc2cccc(Cl)c2)n1)c1cccc(C(F)(F)F)c1` (stereo not drawn) [TCMDC-136586], the “% Inhibition” value was -39.19%. In the case of `Cc1cc(N[C@@H](CC(C)C)C(=O)NC2CCCC2)nc(NCC2CCCCC2)n1` [TCMDC-134936], the “% Inhibition” value was -32.07%. With `COc1ccccc1Cn1ccnc1SCC(=O)Nc1cccc(C(F)(F)F)c1` [TCMDC-124737] the “% Inhibition” value was -18.32%. With `NC1CCCN(Cc2cccc(-c3ccc(-c4nc5ccc(F)cc5[nH]4)cc3)c2)C1` (stereo not drawn) [TCMDC-133855] the “% Inhibition” value was 20.47%. `O=C(NCC1CCN(Cc2ccsc2)C1)c1cc(-c2cccc(C(F)(F)F)c2)cs1.O=C(O)C(F)(F)F` (stereo not drawn) [TCMDC-134478] was tested, and the “% Inhibition” value was -49.55%. In the case of `Cn1nccc1C(=O)NCCNCc1ccc(-c2ccc(-c3nc4cc(C(F)(F)F)ccc4[nH]3)s2)cc1.O=C(O)C(F)(F)F` [TCMDC-133018], the “% Inhibition” value was -29.18%. In the case of `COc1ccc(NC(=O)[C@H](C)Nc2cc(C)nc(NCC3CCCCC3)n2)cc1` [TCMDC-134922], the “% Inhibition” value was -9.943%. With `COc1ccc(S(=O)(=O)NC2CCN(c3cc(C)nc(Nc4cccc(C#N)c4)n3)CC2)cc1` [TCMDC-134215] the “% Inhibition” value was 11.7%. `Cc1cccc2nc(-c3ccc(-c4cccc(CNCCCN5CCCC5=O)c4)s3)[nH]c12.O=C(O)C(F)(F)F` [TCMDC-132762] was tested, and the “% Inhibition” value was -3.129%. With `COc1cc2c(cc1C(F)(F)F)N(C(=O)Nc1cccc(-c3ccc(CN(C)C)cc3)c1)CC2` [TCMDC-139014] the “% Inhibition” value was 97.51%. With `Cc1[nH]c(C)c(-c2ccc(-c3ccc(C(F)F)cc3)nc2)c(=O)c1Cl` [TCMDC-132329] the “% Inhibition” value was 58.86%. For `O=C(/C=C/c1ccc(Cl)c(Cl)c1)NCCCCCN1CCC(CCCNC(=O)Nc2ccc(C(F)(F)F)cc2)CC1` [TCMDC-139514], the “% Inhibition” value was 102.3%. With `O=C(Nc1ccc2c(c1)CCC2)c1ccc(CN2CCCN(Cc3cccc(O)c3)CC2)cc1` [TCMDC-136388] the “% Inhibition” value was -14.41%. In the case of `Cc1cccc(-c2nc3cc(NC(=O)c4ccc([N+](=O)[O-])o4)ccc3o2)c1` [TCMDC-123925], the “% Inhibition” value was 17.49%. For `C[C@H](Cc1ccc(OCCCCCCOc2ccccc2)cc1)NC[C@@H](O)c1cc(Br)no1` [TCMDC-131567], the “% Inhibition” value was 65.38%. `O=S1(=O)NC2(CCN(CCc3ccc(Cl)cc3)CC2)Nc2cc(F)cc(F)c21` [TCMDC-124990] was tested, and the “% Inhibition” value was -19.76%. `COC(=O)c1ccc(-c2ccc(-c3cccnc3)cc2C)cc1` [TCMDC-139074] was tested, and the “% Inhibition” value was 95.09%. In the case of `CC(C)CCN(Cc1cncn1Cc1cccc(C(F)(F)F)c1)C(=O)c1cncc(-c2ccccc2)c1` [TCMDC-132458], the “% Inhibition” value was 37.01%. For `CN(C(=O)/C=C/c1c(Cl)cccc1Cl)C1CCN(CCCCCNC(=O)/C=C/c2ccc(Cl)c(Cl)c2)CC1` [TCMDC-139995], the “% Inhibition” value was -22.04%. `CCNc1cc(C(=O)N[C@@H](Cc2ccccc2)[C@H](O)CNC2CCCCC2)cc(N2CCCCS2(=O)=O)c1` [TCMDC-134676] was tested, and the “% Inhibition” value was 26.1%. In the case of `Cc1[nH]c(C)c(-c2ccc(OCc3ccc(F)cc3)nc2)c(=O)c1Br` [TCMDC-135657], the “% Inhibition” value was 60.6%. In the case of `COC(=O)c1ccc(CC(C)NCC(O)c2cccc(C(F)(F)F)c2)c(Cl)c1` (stereo not drawn) [TCMDC-131468], the “% Inhibition” value was 4.686%. In the case of `CCc1cccc(C)c1-n1nc(-c2cc(C(C)(C)C)oc2C)cc1N` [TCMDC-134028], the “% Inhibition” value was 9.67%. For `CCNc1cc(C(=O)N[C@@H](Cc2ccccc2)[C@H](O)CNC2(CC)CC2)cc(N2CCCCS2(=O)=O)c1` [TCMDC-135176], the “% Inhibition” value was 3.927%. `Cc1ccc(C)c(C2CCN(CCCCNC(=O)c3ccc(NC(=O)c4ccc(Cl)cc4)cc3)CC2)c1` [TCMDC-138330] was tested, and the “% Inhibition” value was -7.9%. For `O=C(CSc1n[nH]c(=O)n1Cc1ccccc1)Nc1ccccc1-c1ccccc1` [TCMDC-123557], the “% Inhibition” value was 0.01985%. With `O=c1ccc(-c2nc3cc(Cl)c(Cl)cc3n2Cc2ccc(Cl)cc2Cl)c[nH]1` [TCMDC-124041] the “% Inhibition” value was 6.921%. For `Cc1cc(Cl)ccc1NC(=O)NCCCCCN1CCC(c2c[nH]c3ccccc23)CC1` [TCMDC-139168], the “% Inhibition” value was -22.23%. For `Cc1c(C(=O)NC2CCC(CN3CCC(c4c[nH]c5ccccc45)CC3)CC2)cnn1-c1c(Cl)cc(Cl)cc1Cl` (stereo not drawn) [TCMDC-140357], the “% Inhibition” value was 8.343%. For `CC(C)(C)c1ccc(O)c(CNC2CCCCC2)c1` [TCMDC-125856], the “% Inhibition” value was 17.68%. For `O=[N+]([O-])c1ccc(Nc2nc(N/N=C/c3ccc(-c4ccc([N+](=O)[O-])cc4)o3)nc(Nc3ccccc3)n2)cc1` [TCMDC-123858], the “% Inhibition” value was -4.596%. For `CC(C)(C)c1ccc2nc(-c3ccc(C(=O)NC4CCN(Cc5ccccc5)CC4)s3)[nH]c2c1` [TCMDC-140514], the “% Inhibition” value was 58.98%. `CC(Cc1ccc(C(=O)Nc2ccc(CC(C)NCCc3cccc(Cl)c3)cc2)cc1)NCCc1ccc(C(F)(F)F)cc1` (stereo not drawn) [TCMDC-139790] was tested, and the “% Inhibition” value was 137.5%. For `O=C(Nc1ccc(Br)cc1)Nc1ccc(Cn2ncc(N3CCCNCC3)c(Cl)c2=O)cc1` [TCMDC-133329], the “% Inhibition” value was -9.301%.

Source: paper PMC4552634, “A New Set of Chemical Starting Points with Plasmodium falciparum Transmission-Blocking Potential for Antimalarial Drug Discovery” (PLoS ONE, 2015)
